# Bioassay records (PubChem BioAssay)
# The entries come from a sample that favours hits as a whole.
# Pf Dd2 inh – Plasmodium falciparum Dd2 growth inhibition. P. falciparum Dd2 growth, SYBR Green, 72 h. Potency, µM (top dose mostly 28.9 µM), without a hit: at the highest dose activity, negative = inhibition, most hits filed as inhibitors. hit rate 4.3% among 120,000. AID 1347417; active means well fitted inhibition curve with a large enough effect;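 further: plate controls were DMSO vehicle for no effect and reference drug for full effect; nearly all actives have a fitted effect of over 65% in size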
#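 Readout: SYBR Green fluorescence, 485 nm excitation, 535 nm emission, after ~16 h lysis at 37C. Before that, Dd2-infected red cells (2.5% hematocrit) grew 72 h with compound, 29 uM top final concentration.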
# The depositor's hits bear a star; i = inactive; [ ] = dose if it differs, or a comment. Potency means the concentration at half of the fitted maximal effect.
SMILES,Pf Dd2 inh
COc1ccc(S(N)(=O)=O)cc1C(=O)NC1CCOC2(CCOCC2)C1 (stereo not given),-16%
CNC(=O)c1c(NC(=O)c2ccc(S(=O)(=O)N3CCCCC3C)cc2)sc2c1CCC2 (stereo not given),i
CC[C@@H]1[C@@H](NC(=O)CCc2c(C)nc3ncnn3c2C)[C@@H]2CCO[C@H]12,-5%
Cc1nc(C)c(CC(=O)NC2CCCN(C3CCCCCC3)C2)c(=O)[nH]1 (stereo not given),-15%
Cc1ccc(-n2nc(C)c3c(C(=O)O)cc(C)nc32)cc1,5%
O=S(=O)(Nc1nc2n(n1)C(c1ccccc1)C=C(c1ccc(Cl)cc1)N2)c1ccccc1 (stereo not given),27%
CNC(=O)[C@@H]1CN(C(=O)c2cc(F)ccc2F)C[C@H]1COC,10%
O=C1[C@@H]2C[C@@H](CN2C(=O)NCc2ccccc2)Oc2ccccc2N1CC1CC1,i
Cc1ccc(C(=O)CC2(O)C(=O)N(Cc3ccccc3)c3ccc(Br)cc32)cc1 (stereo not given),10µM*
CCCNC(=O)CCc1ccnc(N2CCOCC2)c1,16%
Cc1ccc(-n2c(C3CCN(C(=O)c4ccc5ccccc5n4)CC3)n[nH]c2=O)cc1,-8%
COc1cccc(CNC(=O)[C@@H]2C[C@@H](O)CN2C2CCN(C(=O)c3ccco3)CC2)c1,i
O=C1CC2(CCN([S+](=O)([O-])c3cccc(C(F)(F)F)c3)CC2)Oc2cc(Cl)ccc21,i
O=c1cc(N2CCOCC2)oc2c(-c3ccncc3)nccc12,-22%[44.1 µM]
O=C1CCC2(CCN1CC1CC1)CCN(S(=O)(=O)c1ccccc1F)CC2,-13%
CC(C)CCN1CCCC2(CNc3ccccc3[S+](=O)([O-])N2)C1 (stereo not given),13µM*
COc1ccc(S(=O)(=O)N2CCc3nnc([C@@H]4C[C@@H](O)CN4C)n3CC2)cc1,3%
CC(=O)Nc1ccc(C)cc1S(=O)(=O)NCCn1c(C)cnc1C1CCC1,-11%
COc1ccc(C(=O)N2CCN(C(C(=O)O)c3ccc(F)cc3)CC2)cc1 (stereo not given),3%
Cc1cccc(-n2c(=O)c3c(cc(C)n3C)n(CC(=O)Nc3c(C)cccc3C)c2=O)c1,59%
COc1ccc(-c2nc3cc(C)ccc3cc2CN2CCCC(CO)C2)cc1OC (stereo not given),-20%
COc1ccc(CCNC(=O)c2ccc(Nc3nc4ccccc4n4nnnc34)cc2)cc1OC,8.9µM*
Cc1ccc(CNC(=O)CN2C(=O)C(c3ccccc3)=NC23CCCCCC3)cc1,i
O=C(Nc1ccc2c(N3CCCC3)ncnc2c1)c1ccc(Cl)cc1,2.8µM*
Oc1ccc(-c2cc3c(cn2)CN(Cc2ccccc2)CCN3)cc1F,4µM*
SMILES,Pf Dd2 inh
COc1ccc(C(=O)N[C@@H]2CCC[C@@H]2C(=O)NC2CCCCCC2)cn1,-21%
Cc1ccc2c(=O)c(C(=O)c3cccc(Cl)c3)cn(CC(=O)NCc3ccc(F)cc3)c2n1,-7%
CC(C)=CCC1(C(=O)O)CCCN(C(=O)C2(Cn3cccn3)CC2)C1 (stereo not given),-7%
N#Cc1cccc(C(=O)N2CCC3(CC2)NC(=O)N(Cc2ccccc2Cl)C3=O)c1,i
COc1ccccc1CN1C(=O)C(=O)c2cccc(C)c21,29%
COc1ccc(OC)c(NC(=O)c2c(OC)cc(=O)n3c2CCCC3)c1,7%
Fc1ccc(CNC[C@H]2Cn3c(-c4ccc(F)cc4)cnc3CO2)cc1,-15%[44.1 µM]
Cc1csc(NC(=O)c2nc3c(o2)CCN(Cc2cccc(F)c2)CC3)n1,i
COc1ccc2c(c1)-c1nc(NC(=O)c3cc(OC)c(OC)c(OC)c3)sc1CC2,5µM*
Cc1ccc(CN2CCCC3(COc4ccccc4C(=O)N3)C2)cc1 (stereo not given),13µM*
Cc1cn2nc(C(=O)N3CCC(NC(=O)c4cccn4C)CC3)cc2c(=O)[nH]1,14%
NC(=O)C1CCN([C@H]2[C@@H]3OC[C@@H](O3)[C@@H](NCc3ccncc3)[C@@H]2O)CC1,17%[44.1 µM]
COc1ccc(Nc2cc3c(cn2)CN(Cc2ccncc2)CCN3)cn1,-6%[44.1 µM]
Cc1ccc(-n2nc(C)c3c(C(=O)Nc4ccccc4C(F)(F)F)cc(C)nc32)cc1,-13%
COCCN1C(=O)c2ccccc2C(C(=O)NCc2ccc(OC)cc2)C12CCCC2 (stereo not given),-13%
O=C(Cn1ccc(=O)[nH]c1=O)N1CCC2(CCCN(C3CCCC3)C2=O)C1 (stereo not given),8%
O=C(c1ccccc1F)N1CCC2(C1)C(=O)N(c1ccccc1)c1ccccc12 (stereo not given),-26%
O=C(c1ccc2c(c1)N(Cc1cccc(Cl)c1)C(=O)c1ccccc1S2(=O)=O)N1CCCC1,-11%
O=C(CCc1ccc(=O)[nH]n1)N[C@@H]1COCC[C@H]1Oc1ccccn1,-11%
Cc1nc(-c2ccccc2)sc1-c1ccc(SCC(=O)Nc2cccc(C(F)(F)F)c2)nn1,-8%
COCCNC(=O)c1ccc2c(c1)N(C)C(CC(=O)NC1CCOCC1)CO2 (stereo not given),7%
COc1ccc(OC)c(C2CC(=O)c3c([nH]c(C(=O)OC4CCC(C)CC4)c3C)C2)c1 (stereo not given),10µM*
O=C(c1ccco1)N1CC(Oc2ccccc2-c2nc(-c3ccccc3)no2)C1,4µM*
COCc1nc2nccc(-c3ccsc3)n2n1,-1%
Cc1cccc(-n2c(-c3ccco3)nc3c(cnn3-c3ccc(F)cc3)c2=O)c1,i
SMILES,Pf Dd2 inh
O=C(NCc1cccs1)c1nc(-c2cccnc2)c2ccccn12,-7%
Cc1cc(Nc2cccc(C(F)(F)F)c2)nc2ccc(NC(=O)Cc3ccc(Cl)cc3)cc12,11µM*
COc1cccc(NC(=O)c2sc3nc(C)c(C(=O)Nc4ccc(C)cc4C)c(-c4ccccc4Cl)c3c2N)c1,1µM*
COc1cc2c(cc1OC)C(COc1ccc(C(C)C)cc1)N(C(=O)COc1ccccc1)CC2 (stereo not given),11µM*
O=C(Nc1ccccc1)Nc1cccc(-c2nnc3n2CCCC3)c1,i
COc1cccc(-c2noc(CC3CCN(C(=O)c4ccccc4C)CC3)n2)c1,i
Cc1ccc(Cl)cc1N1CCN(CCCNC(=O)c2ccc3nc(N4CCCCC4)sc3c2)CC1,i
Cc1cc(C)c(CNC(=O)c2cc(-c3ccccc3F)cc3c2OCCN3C)c(=O)[nH]1,6.3µM*
O=C(CSc1nc2c(oc3ccccc32)c(=O)n1Cc1ccco1)Nc1ccccc1,i
O=C(c1ccc2nc[nH]c2c1)N1CCC(CO)(CCCc2ccccc2)CC1,13%
CCN1c2cc(C(=O)Nc3cc(C)ccc3OC)ccc2C(=O)N2CCCCCC21 (stereo not given),6.3µM*
CC(=O)N1Cc2ccccc2OC2(CCN(C(=O)NC(C)C)CC2)C1,-9%
CCOc1ccc(CN2C(=O)c3ccccc3Sc3ccc(C(=O)NCCCN4CCOCC4)cc32)cc1,i
N#Cc1cccc(NC(=S)O[C@@H]2CO[C@H]3[C@@H]2OC[C@@H]3n2nnnc2SCc2ccco2)c1,-8%
Fc1ccc(CCC2CCCN(Cc3nccs3)C2)cc1F (stereo not given),i
CNC(=O)[C@@H]1CN(C(=O)CC2CCCC2)C[C@H]1COC,12%
